# Inconclusive results are not listed. Activity calls are given as the source filed them. The calls were made as follows, unless noted: active = hit-call score of the fitted dose curve at least 0.9, where 1 is the maximum; inactive = score below 0.9.
# Key:
# [1] = molecular target: Glucocorticoid receptor (Homo sapiens) (UniProt P04150); test: ATG_GR_TRANS: Attagene TRANS-FACTORIAL HepG2 Assay for human Glucocorticoid Receptor (GR) (AID 2282978; active = hit-call score of the fitted dose curve at least 0.9, where 1 is the maximum;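 also: activators score as hits since higher reporter transcript over DMSO is fitted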); details: HepG2 Attagene TRANS GR reporter, mRNA transcription
# How it was run: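 HepG2 cells transiently transfected with multiplexed reporter units in which chimeric NR-GAL4 proteins drive GAL4-UAS reporters; 24 h compound exposure. Reporter mRNA measured by RT-PCR, 6-FAM labelling, HpaI digestion and capillary electrophoresis; gain-of-signal fitted versus DMSO.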
# [2] = molecular target: Transcriptional activator Myb (Homo sapiens) (UniProt P10242); test: ATG_Myb_CIS: Attagene CIS-FACTORIAL HepG2 Assay for human Myeloblastosis (Myb) Proto-Oncogene Transcription Factor (AID 2282986); details: HepG2 Attagene CIS-FACTORIAL Myb reporter transcription; actives raise or lower the signal
# How it was run: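 HepG2 cells were transiently transfected with cis-regulated multiple reporter transcription units reflecting endogenous Myb activity, then exposed to compound for 24 hours. Reporter mRNA was measured by RT-PCR with capillary electrophoresis; bidirectional fitting versus DMSO baseline.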
# [3] = molecular target: Nuclear respiratory factor 1 (Homo sapiens) (UniProt Q16656); test: ATG_NRF1_CIS: Attagene CIS-FACTORIAL HepG2 Assay for human Nuclear Respiratory Factor 1 (NRF1) Orphan Gene (AID 2282987); details: HepG2 NRF1 cis-element reporter, Attagene multiplex; actives raise or lower the signal
# How it was run: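 HepG2 cells transiently transfected with multiple reporter transcription units under cis-regulatory promoter control, so endogenous transcription-factor activity is read. After 24 h compound exposure, reporter mRNA quantified by RT-PCR, fluorescent labelling, HpaI digestion and capillary electrophoresis; bidirectional fitting versus DMSO.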
# [4] = ATG_NFI_CIS: Attagene CIS-FACTORIAL HepG2 Assay for human Nuclear Factor I (NFI) (AID 2282989); details: HepG2 cis-regulatory reporter, NFI response element transcription; actives raise or lower the signal
# How it was run: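 Reporter transcripts were measured by RT-PCR with fluorescent primer extension and capillary electrophoresis 24 h post-treatment. HepG2 cells carried transiently transfected cis-regulated reporter constructs reporting endogenous factor activity; gain or loss fitted against DMSO baseline.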
# [5] = molecular target: Myc proto-oncogene protein (Homo sapiens) (UniProt P01106); test: ATG_Myc_CIS: Attagene CIS-FACTORIAL HepG2 Assay for human Myelocytomatosis (Myc) Proto-Oncogene Transcription Factor (AID 2282990); details: HepG2, Attagene cis-reporter transcription factor activity; actives raise or lower the signal
# How it was run: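 After 24 h chemical treatment of HepG2 cells carrying multiplexed cis-regulated reporter constructs, reporter transcripts quantified by RT-PCR and capillary electrophoresis of fluorescent fragments. Gain or loss fitted against DMSO baseline.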
# [6] = ATG_NRF2_ARE_CIS: Attagene CIS-FACTORIAL HepG2 Assay for human Nuclear Factor Erythroid 2 Related Factor 2 (NFR2) response to Antioxidant Response Elements (ARE) (AID 2282992); details: HepG2 Attagene ARE/NRF2 reporter, transcription factor activity; actives raise or lower the signal;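 as to AC50: reporter mRNA level measured by RT-PCR and capillary electrophoresis fluorescence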
# How it was run: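 Fluorescence intensity of reporter-specific cDNA fragments, separated by capillary electrophoresis, reflects mRNA induction in transfected HepG2 cells at 24 h. Activity is fitted bidirectionally, DMSO serving as baseline.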
# [7] = ATG_Oct_MLP_CIS: Attagene CIS-FACTORIAL HepG2 Assay for human Octamer-Binding Transcription Factor (Oct) (AID 2282993); details: HepG2 Attagene cis-factorial Oct reporter, mRNA; actives raise or lower the signal
# How it was run: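 Readout is reporter transcript level from RT-PCR with fluorescent primer extension and capillary electrophoresis, fitted in both directions against DMSO. Transfected HepG2 reporter units report endogenous factor activity after 24 h dosing.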
# [8] = molecular target: Oxysterols receptor LXR-beta (Homo sapiens) (UniProt P55055); test: ATG_LXRb_TRANS: Attagene TRANS-FACTORIAL HepG2 Assay for human Liver X Receptor beta (LXRb) (AID 2282981; active = hit-call score of the fitted dose curve at least 0.9, where 1 is the maximum); details: HepG2 Attagene TRANS GAL4-LXRb reporter, mRNA
# How it was run: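 After 24 h chemical treatment of transfected HepG2 cells carrying exogenous NR-Gal4 chimeras, reporter mRNA was quantified by fluorescent RT-PCR and capillary electrophoresis; activity taken as increase over DMSO controls.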
# [9] = ATG_NF_kB_CIS: Attagene CIS-FACTORIAL HepG2 Assay for human Nuclear Factor Kappa B (NF-kB) (AID 2282991); details: HepG2 Attagene cis-factorial NF-kB reporter mRNA; actives raise or lower the signal
# How it was run: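 HepG2 cells transiently transfected with multiplexed cis-element reporter units measuring endogenous transcription factor activity; reporter mRNA read 24 h after dosing by RT-PCR, fluorescent labelling, HpaI digestion and capillary electrophoresis. Bidirectional fit against DMSO baseline.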
# [10] = molecular target: Cellular tumor antigen p53 (Homo sapiens) (UniProt P04637); test: ATG_p53_CIS: Attagene CIS-FACTORIAL HepG2 Assay for human p53 Transcription Factor (AID 2282994); details: HepG2 p53 cis-element reporter, Attagene mRNA; actives raise or lower the signal
# How it was run: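 Transiently transfected HepG2 (multiple cis reporter transcription units); exposure 24 h; reporter RNA via RT-PCR, 6-FAM extension, 2 h HpaI digest at 37 C, CE detection; DMSO baseline.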
# [11] = BSK_3C_TissueFactor: BioMAP Diversity Plus: 3C Assay for Tissue Factor Biomarker Activity (AID 2282997); details: BioMAP 3C HUVEC, tissue factor biomarker readout; actives raise or lower the signal
# How it was run: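 In this endothelial system, HUVEC are treated for 24 h and Tissue Factor is assessed by ELISA, normalised to DMSO.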
# [12] = BSK_3C_uPAR: BioMAP Diversity Plus: 3C Assay for Urokinase-type plasminogen activator receptor (uPAR) Biomarker Activity (AID 2282998); details: BioMAP 3C HUVEC, uPAR biomarker ELISA; actives raise or lower the signal
# How it was run: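 Cell-surface uPAR on HUVEC (3C system) read by ELISA at 24 h post-treatment, with DMSO as baseline and fitting in both directions. Parallel cultures stained with SRB to flag overt cytotoxicity.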
# [13] = BSK_3C_VCAM1: BioMAP Diversity Plus: 3C Assay for Vascular cell adhesion molecule 1 (VCAM1) Biomarker Activity (AID 2282999); details: BioMAP 3C HUVEC, VCAM1 ELISA, cytokine-stimulated; actives raise or lower the signal
# How it was run: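 Activity fitted in both directions relative to DMSO, with ELISA measurement of the surface marker on primary HUVEC (3C) at 24 h post-treatment; parallel SRB staining (0.1% SRB, TCA-fixed, 560 nm) flagged overt cytotoxicity.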
# [14] = BSK_4H_Eotaxin3: BioMAP Diversity Plus: 4H Assay for Eotaxin 3 Biomarker Activity (AID 2283000); details: primary human endothelial cells (HUVEC); actives raise or lower the signal;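 also: CCL26 protein level quantified by ELISA in parallel with SRB cytotoxicity check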
# How it was run: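 ELISA quantitation of CCL26 (Eotaxin-3) protein from chemically dosed human vascular endothelial cells at 24 h; increases and decreases both scored relative to DMSO-treated baseline.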
# [15] = ATG_M_32_TRANS: Attagene TRANS-FACTORIAL HepG2 Assay for M32 Transcription Factor (Internal Marker) (AID 2282984; active = hit-call score of the fitted dose curve at least 0.9, where 1 is the maximum;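 also: transcript level of a background control reporter unit measured by RT-PCR and capillary electrophoresis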); details: HepG2 Attagene TRANS M32 internal marker reporter
# How it was run: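 Internal background reporter in transfected HepG2: after 24 h chemical exposure, RNA reverse-transcribed, reporter cDNA amplified, fluorescently labelled and HpaI-cut, then sized by capillary electrophoresis. Gain of signal fitted against DMSO control.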
# [16] = molecular target: Nuclear receptor subfamily 4 group A member 2 (Homo sapiens) (UniProt P43354); test: ATG_NURR1_TRANS: Attagene TRANS-FACTORIAL HepG2 Assay for human Nuclear Receptor Related Protein 1 (NURR1) (AID 2282985; active = hit-call score of the fitted dose curve at least 0.9, where 1 is the maximum); details: HepG2 Attagene TRANS reporter, mRNA readout
# How it was run: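 Reporter transcript induction, measured by RT-PCR with fluorescent labelling, HpaI digestion and capillary electrophoresis, after 24 hr dosing of human HepG2 cells transiently expressing an exogenous NR-Gal4 fusion with GAL4-UAS-driven reporters; DMSO as baseline.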
# [17] = molecular target: Bile acid receptor (Homo sapiens) (UniProt Q96RI1); test: ATG_FXR_TRANS: Attagene TRANS-FACTORIAL HepG2 Assay for Farnesoid X Receptor (FXR) (AID 2282979; active = hit-call score of the fitted dose curve at least 0.9, where 1 is the maximum;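 also: hits raise reporter mRNA above DMSO so AC50 marks FXR activation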); details: HepG2 Attagene TRANS FXR-GAL4 reporter transcription
# How it was run: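 After 24 h chemical treatment of transfected HepG2 cells, GAL4-UAS reporter transcripts driven by an exogenous FXR-GAL4 fusion were measured by RT-PCR and capillary electrophoresis. Increases over DMSO were fitted.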
# [18] = molecular target: Oxysterols receptor LXR-alpha (Homo sapiens) (UniProt Q13133); test: ATG_LXRa_TRANS: Attagene TRANS-FACTORIAL HepG2 Assay for human Liver X Receptor alpha (LXRa) (AID 2282980; active = hit-call score of the fitted dose curve at least 0.9, where 1 is the maximum); details: HepG2 Attagene TRANS reporter, LXRa transactivation
# How it was run: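 In this multiplexed TRANS system, compounds act on HepG2 cells carrying GAL4-UAS reporter units and a receptor-GAL4 fusion for 24 h. Induced reporter RNA is amplified, fluorescently labelled and sized by capillary electrophoresis, with DMSO as baseline.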
# [19] = ATG_M_06_TRANS: Attagene TRANS-FACTORIAL HepG2 Assay for M06 Transcription Factor (Internal Marker) (AID 2282983; active = hit-call score of the fitted dose curve at least 0.9, where 1 is the maximum); details: HepG2 Attagene TRANS M06 internal marker reporter
# How it was run: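 Multi-reporter-transfected HepG2, 24 h treatment; reporter transcripts quantified via RT-PCR, primer-extension labelling and CE. DMSO-normalized gain-of-signal fit.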
# [20] = molecular target: Hepatocyte nuclear factor 4-alpha (Homo sapiens) (UniProt P41235); test: ATG_HNF4a_TRANS: Attagene TRANS-FACTORIAL HepG2 Assay for human Hepatocyte Nuclear Factor 4 alpha (HNF4a) (AID 2282982; active = hit-call score of the fitted dose curve at least 0.9, where 1 is the maximum); details: HepG2 HNF4a transactivation reporter, mRNA readout
# How it was run: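 Activity of an exogenous HNF4a–Gal4 fusion scored as induced GAL4-UAS reporter transcripts after 24 h chemical exposure of transfected human HepG2 cells. Read-out via RT-PCR with 6-FAM labelling and capillary electrophoresis; rise over DMSO baseline.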
# Oxysterols receptor LXR-beta (Homo sapiens), sequence (P55055 whole entry, looked up, the tested form may be a part): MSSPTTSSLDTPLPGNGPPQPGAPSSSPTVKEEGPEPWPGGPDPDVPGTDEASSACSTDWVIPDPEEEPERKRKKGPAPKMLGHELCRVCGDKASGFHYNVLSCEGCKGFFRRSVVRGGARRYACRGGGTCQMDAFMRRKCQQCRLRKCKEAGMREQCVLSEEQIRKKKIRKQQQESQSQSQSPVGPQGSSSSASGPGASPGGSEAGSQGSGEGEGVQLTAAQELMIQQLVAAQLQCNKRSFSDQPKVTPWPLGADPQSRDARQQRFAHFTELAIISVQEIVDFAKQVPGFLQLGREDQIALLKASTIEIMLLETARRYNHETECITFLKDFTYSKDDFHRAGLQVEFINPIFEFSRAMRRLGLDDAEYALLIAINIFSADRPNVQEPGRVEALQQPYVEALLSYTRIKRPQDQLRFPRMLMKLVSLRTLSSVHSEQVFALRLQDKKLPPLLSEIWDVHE
# Nuclear receptor subfamily 4 group A member 2 (Homo sapiens), sequence (P43354 whole entry, looked up, the tested form may be a part): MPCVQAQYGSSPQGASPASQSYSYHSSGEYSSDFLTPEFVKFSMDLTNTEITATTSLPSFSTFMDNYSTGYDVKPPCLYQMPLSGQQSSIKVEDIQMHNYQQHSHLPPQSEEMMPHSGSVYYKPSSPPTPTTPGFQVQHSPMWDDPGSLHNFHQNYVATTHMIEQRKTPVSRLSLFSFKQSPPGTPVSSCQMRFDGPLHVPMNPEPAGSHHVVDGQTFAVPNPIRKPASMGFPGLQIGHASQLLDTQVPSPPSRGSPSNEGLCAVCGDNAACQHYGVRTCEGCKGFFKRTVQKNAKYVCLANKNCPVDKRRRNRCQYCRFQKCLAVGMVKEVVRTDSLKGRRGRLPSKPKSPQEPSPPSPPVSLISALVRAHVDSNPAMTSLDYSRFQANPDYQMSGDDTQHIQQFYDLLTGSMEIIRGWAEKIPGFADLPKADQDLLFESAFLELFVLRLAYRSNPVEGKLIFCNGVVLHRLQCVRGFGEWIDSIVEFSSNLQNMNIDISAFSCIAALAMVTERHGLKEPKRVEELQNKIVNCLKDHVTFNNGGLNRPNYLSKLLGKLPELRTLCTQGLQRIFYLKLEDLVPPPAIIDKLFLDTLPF
# Cellular tumor antigen p53 (Homo sapiens), sequence (P04637 whole entry, looked up): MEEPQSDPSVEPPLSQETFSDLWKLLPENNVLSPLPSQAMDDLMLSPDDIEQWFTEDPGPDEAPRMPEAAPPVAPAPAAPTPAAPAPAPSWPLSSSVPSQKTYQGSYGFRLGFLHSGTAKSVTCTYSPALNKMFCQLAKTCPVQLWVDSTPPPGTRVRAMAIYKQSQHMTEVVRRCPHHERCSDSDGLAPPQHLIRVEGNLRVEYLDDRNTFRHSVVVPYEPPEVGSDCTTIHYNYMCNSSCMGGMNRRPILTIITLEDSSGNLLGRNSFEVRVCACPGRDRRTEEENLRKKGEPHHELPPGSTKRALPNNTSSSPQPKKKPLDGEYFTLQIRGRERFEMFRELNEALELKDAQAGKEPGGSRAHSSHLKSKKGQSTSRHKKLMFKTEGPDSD
# Hepatocyte nuclear factor 4-alpha (Homo sapiens), sequence (P41235 whole entry, looked up, the tested form may be a part): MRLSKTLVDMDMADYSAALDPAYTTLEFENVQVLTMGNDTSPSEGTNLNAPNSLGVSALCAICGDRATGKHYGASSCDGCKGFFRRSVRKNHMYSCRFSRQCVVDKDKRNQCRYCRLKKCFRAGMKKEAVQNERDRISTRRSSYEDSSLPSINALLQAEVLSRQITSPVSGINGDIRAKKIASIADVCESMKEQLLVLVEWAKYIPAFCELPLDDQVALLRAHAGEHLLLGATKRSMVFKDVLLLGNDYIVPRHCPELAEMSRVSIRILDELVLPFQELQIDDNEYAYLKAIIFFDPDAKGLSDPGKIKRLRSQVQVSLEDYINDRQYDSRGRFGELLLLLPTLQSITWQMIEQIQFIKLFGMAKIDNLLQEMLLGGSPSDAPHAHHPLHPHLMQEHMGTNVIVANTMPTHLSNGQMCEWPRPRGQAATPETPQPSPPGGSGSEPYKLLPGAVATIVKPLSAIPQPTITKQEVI
# Myc proto-oncogene protein (Homo sapiens), sequence (P01106 whole entry, looked up, the tested form may be a part): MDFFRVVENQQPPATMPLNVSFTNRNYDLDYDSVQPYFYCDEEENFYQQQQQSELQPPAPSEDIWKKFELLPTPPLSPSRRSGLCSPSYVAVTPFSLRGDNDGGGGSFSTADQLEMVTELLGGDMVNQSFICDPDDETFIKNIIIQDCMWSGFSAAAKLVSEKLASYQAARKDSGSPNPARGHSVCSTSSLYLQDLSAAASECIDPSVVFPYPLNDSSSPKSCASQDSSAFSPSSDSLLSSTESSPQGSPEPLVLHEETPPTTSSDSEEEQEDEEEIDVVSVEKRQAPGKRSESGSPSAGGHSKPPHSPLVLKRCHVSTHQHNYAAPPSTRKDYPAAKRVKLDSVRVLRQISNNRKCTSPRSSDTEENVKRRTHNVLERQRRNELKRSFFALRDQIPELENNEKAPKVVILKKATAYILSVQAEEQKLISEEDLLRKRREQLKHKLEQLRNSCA
# Glucocorticoid receptor (Homo sapiens), sequence (P04150 whole entry, looked up, the tested form may be a part): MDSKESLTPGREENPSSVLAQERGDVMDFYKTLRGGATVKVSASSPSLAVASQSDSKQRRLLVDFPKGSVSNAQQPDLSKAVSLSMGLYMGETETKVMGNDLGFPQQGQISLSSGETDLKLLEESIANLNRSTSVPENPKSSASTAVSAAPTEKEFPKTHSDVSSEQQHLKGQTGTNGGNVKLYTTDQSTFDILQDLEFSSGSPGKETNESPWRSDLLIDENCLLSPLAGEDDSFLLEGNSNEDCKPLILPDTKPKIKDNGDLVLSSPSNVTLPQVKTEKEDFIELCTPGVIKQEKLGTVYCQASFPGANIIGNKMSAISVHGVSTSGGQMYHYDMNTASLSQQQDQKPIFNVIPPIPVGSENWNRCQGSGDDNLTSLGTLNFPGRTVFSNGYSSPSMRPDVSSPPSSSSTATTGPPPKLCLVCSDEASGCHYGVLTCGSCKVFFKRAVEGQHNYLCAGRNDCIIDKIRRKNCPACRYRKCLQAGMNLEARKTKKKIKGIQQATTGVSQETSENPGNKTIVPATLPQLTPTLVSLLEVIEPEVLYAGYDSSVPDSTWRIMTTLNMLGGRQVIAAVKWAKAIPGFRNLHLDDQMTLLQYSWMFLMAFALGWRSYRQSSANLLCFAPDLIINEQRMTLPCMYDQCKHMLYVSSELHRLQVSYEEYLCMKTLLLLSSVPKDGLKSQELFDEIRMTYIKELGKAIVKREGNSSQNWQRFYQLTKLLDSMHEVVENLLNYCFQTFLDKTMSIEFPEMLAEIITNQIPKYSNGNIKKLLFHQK
# Nuclear respiratory factor 1 (Homo sapiens), sequence (Q16656 whole entry, looked up): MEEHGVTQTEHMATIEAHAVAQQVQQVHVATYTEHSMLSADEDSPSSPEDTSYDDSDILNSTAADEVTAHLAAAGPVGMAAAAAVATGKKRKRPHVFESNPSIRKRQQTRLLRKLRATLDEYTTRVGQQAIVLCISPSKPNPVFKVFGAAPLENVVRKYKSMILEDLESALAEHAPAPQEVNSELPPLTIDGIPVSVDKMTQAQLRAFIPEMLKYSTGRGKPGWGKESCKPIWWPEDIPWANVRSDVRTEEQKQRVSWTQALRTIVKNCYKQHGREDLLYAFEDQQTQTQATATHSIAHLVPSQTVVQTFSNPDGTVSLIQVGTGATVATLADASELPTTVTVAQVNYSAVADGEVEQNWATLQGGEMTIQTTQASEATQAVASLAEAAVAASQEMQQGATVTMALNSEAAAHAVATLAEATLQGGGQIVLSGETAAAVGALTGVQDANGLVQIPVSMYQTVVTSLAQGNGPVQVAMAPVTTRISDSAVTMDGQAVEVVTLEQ
# Transcriptional activator Myb (Homo sapiens), sequence (P10242 whole entry, looked up): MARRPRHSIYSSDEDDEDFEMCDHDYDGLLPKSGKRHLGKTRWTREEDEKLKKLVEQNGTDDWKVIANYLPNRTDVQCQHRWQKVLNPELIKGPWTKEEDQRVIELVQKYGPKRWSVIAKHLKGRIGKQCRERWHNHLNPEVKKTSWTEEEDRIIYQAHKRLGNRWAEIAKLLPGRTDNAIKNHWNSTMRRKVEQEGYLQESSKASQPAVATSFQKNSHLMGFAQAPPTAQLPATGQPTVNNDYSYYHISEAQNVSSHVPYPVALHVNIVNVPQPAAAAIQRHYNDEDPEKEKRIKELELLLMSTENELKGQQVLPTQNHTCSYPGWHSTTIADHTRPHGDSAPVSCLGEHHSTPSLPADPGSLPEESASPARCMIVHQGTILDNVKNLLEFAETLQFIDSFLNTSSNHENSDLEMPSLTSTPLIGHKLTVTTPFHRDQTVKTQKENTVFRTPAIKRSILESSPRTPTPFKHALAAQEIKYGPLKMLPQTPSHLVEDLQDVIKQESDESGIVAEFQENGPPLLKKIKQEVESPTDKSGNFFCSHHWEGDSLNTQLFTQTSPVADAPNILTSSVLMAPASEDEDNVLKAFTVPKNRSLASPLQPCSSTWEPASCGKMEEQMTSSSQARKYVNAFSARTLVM
# Oxysterols receptor LXR-alpha (Homo sapiens), sequence (Q13133 whole entry, looked up, the tested form may be a part): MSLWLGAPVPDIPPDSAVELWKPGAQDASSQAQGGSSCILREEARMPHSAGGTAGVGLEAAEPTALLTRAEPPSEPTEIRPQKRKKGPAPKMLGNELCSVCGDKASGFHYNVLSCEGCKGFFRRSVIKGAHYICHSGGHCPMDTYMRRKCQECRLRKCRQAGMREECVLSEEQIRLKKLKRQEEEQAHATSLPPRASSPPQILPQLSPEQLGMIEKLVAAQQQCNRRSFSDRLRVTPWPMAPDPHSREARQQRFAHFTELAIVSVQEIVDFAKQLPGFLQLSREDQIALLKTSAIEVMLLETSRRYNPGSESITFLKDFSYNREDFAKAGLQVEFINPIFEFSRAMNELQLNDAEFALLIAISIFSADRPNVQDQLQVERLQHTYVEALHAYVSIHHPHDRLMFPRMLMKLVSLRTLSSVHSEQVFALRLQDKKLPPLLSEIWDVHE
structure (smiles),measurement,setting,value
CC1(C)[C@@H]2CC[C@@]1(C)[C@H](O)C2,outcome,[1],inactive
same,outcome,[2],inactive
same,outcome,[3],inactive
same,outcome,[4],inactive
same,outcome,[5],inactive
same,outcome,[6],inactive
same,outcome,[7],inactive
N#Cc1ccc(CC(=NNC(=O)Nc2ccc(OC(F)(F)F)cc2)c2cccc(C(F)(F)F)c2)cc1,outcome,[1],inactive
same,outcome,[8],inactive
same,outcome,[2],inactive
same,outcome,[3],inactive
same,outcome,[4],inactive
same,outcome,[5],inactive
same,outcome,[9],inactive
same,outcome,[6],inactive
same,outcome,[7],inactive
same,outcome,[10],inactive
same,outcome,[11],inactive
same,outcome,[12],inactive
same,outcome,[13],inactive
same,outcome,[14],inactive
CCCCC(CC)COC(=O)/C=C\C(=O)OCC(CC)CCCC (stereo not drawn),outcome,[1],inactive
same,outcome,[15],inactive
same,outcome,[16],inactive
same,outcome,[2],inactive
same,outcome,[3],inactive
same,outcome,[4],inactive
same,outcome,[5],inactive
same,AC50,[9],45.6 µM (active)
same,AC50,[6],9.08 µM (active)
same,outcome,[7],inactive
same,outcome,[10],inactive
same,outcome,[11],inactive
same,outcome,[12],inactive
same,outcome,[13],inactive
same,outcome,[14],inactive
Cc1c(N(C)C)c(=O)n(-c2ccccc2)n1C,outcome,[17],inactive
same,outcome,[18],inactive
same,outcome,[8],inactive
same,outcome,[19],inactive
same,outcome,[15],inactive
same,outcome,[16],inactive
same,outcome,[2],inactive
same,outcome,[3],inactive
same,outcome,[4],inactive
same,outcome,[5],inactive
same,outcome,[9],inactive
same,outcome,[6],inactive
CCC(C)(O)CCC=C(C)C (stereo not drawn),outcome,[1],inactive
same,outcome,[19],inactive
same,outcome,[15],inactive
same,outcome,[16],inactive
same,outcome,[2],inactive
same,outcome,[3],inactive
same,outcome,[4],inactive
same,outcome,[5],inactive
same,outcome,[9],inactive
same,outcome,[6],inactive
same,outcome,[7],inactive
same,outcome,[10],inactive
CC(=O)OCCOC(C)=O,outcome,[1],inactive
same,outcome,[20],inactive
same,outcome,[19],inactive
same,outcome,[15],inactive
same,outcome,[3],inactive
same,outcome,[4],inactive
same,outcome,[5],inactive
same,outcome,[9],inactive
same,outcome,[6],inactive
same,outcome,[7],inactive
same,outcome,[10],inactive
FC1(F)C(F)(F)C(F)(F)C2(F)C(F)(C1(F)F)C(F)(F)C(F)(F)C1(F)C(F)(F)C(F)(F)C(F)(F)C(F)(F)C12F (stereo not drawn),outcome,[1],inactive
same,outcome,[20],inactive
same,outcome,[19],inactive
same,outcome,[3],inactive
same,outcome,[4],inactive
same,outcome,[5],inactive
same,outcome,[9],inactive
same,outcome,[6],inactive
same,outcome,[7],inactive
same,outcome,[10],inactive
COc1cccc(OC)c1,outcome,[1],inactive
same,outcome,[8],inactive
same,outcome,[2],inactive
same,outcome,[3],inactive
same,outcome,[4],inactive
same,outcome,[5],inactive
same,outcome,[9],inactive
same,outcome,[6],inactive
same,outcome,[7],inactive
same,outcome,[10],inactive
CO[Si](C)(OC)c1ccccc1,outcome,[1],inactive
same,outcome,[19],inactive
same,outcome,[16],inactive
same,outcome,[3],inactive
same,outcome,[4],inactive
same,outcome,[5],inactive
same,AC50,[6],16.2 µM (active)
same,outcome,[7],inactive
same,outcome,[10],inactive
O=C(O)c1ccc(C(=O)O)cc1,outcome,[1],inactive
same,outcome,[20],inactive
same,outcome,[19],inactive
same,outcome,[15],inactive
same,outcome,[16],inactive
same,outcome,[2],inactive
same,outcome,[3],inactive
same,outcome,[4],inactive
same,outcome,[5],inactive
same,outcome,[9],inactive
same,outcome,[6],inactive
same,outcome,[7],inactive
same,outcome,[10],inactive
